In PubChem BioAssay AID2494 (National Center for Advancing Translational Sciences (NCATS), 2010):
Calls of active or inactive are those of the source.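 Rule for the calls: active = compounds that inhibit caspase-1 with a complete, partial or top-dose-only concentration response; inactive = the rest.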

target: Caspase-1 (Homo sapiens) (UniProt P29466); test: Confirmation Assay for Allosteric/Competitive Inhibitors of Caspase-1; conditions: Caspase-1 enzyme, fluorogenic peptide substrate, kinetic rate
Excerpt: NIH Molecular Libraries Screening Centers Network [MLSCN] NIH Chemical Genomics Center [NCGC] MLSCN Grant: 1 X01 MH078950-01 PI Name: Dr. James Wells, Dr. Enrique Perez-Paya, Dr.Janice Williams, Dr. Dennis Wolan, a person NCGC Assay Overview: The caspases (Cysteine Aspartyl Protease) comprise a related family of 14 dimeric proteases that are critical mediators of apoptosis (programmed cell death) and inflammation. The caspases represent an important class of drug targets for stroke, ischemia, cancer and inflammatory diseases. […] One goal of this project was to identify compounds that act as allosteric inhibitors via stabilizing the procaspase form of the enzyme. Previous work in Well's laboratory has shown that such allosteric inhibitors can be identified and these act by binding at the dimer interface of enzyme (Hardy, Lam et al., 2004). The biochemical assay was configured using purified caspase 1 at a high enzyme concentration to promote formation of the homodimers and thus facilitate the identification of allosteric inhibitors. The overall goal was to identify reversible inhibitors with better drug-like properties than the currently available set of aspartyl-containing peptidomimetics that covalently bind the active site. Caspase 1 was assayed using the profluorescent substrate […]. After initiation of the assay with substrate the plates were rapidly read using an automated robotic system (Kalypsys, Inc.) to maintain consistent timing. A kinetic mode of detection was used where the initial rate was collected (estimated final product formation was ~10%). Compounds were screened as a concentration-titration series that ranged from 57 uM to 0.7 nM. Below is the protocol used for caspase 1.
Caspase-1 was dispensed ([…]) into a 1536-well black solid-bottom microplate (Greiner Bio-One, Monroe, USA) using a Bio-RAPTR (Beckman Coulter, Fullerton, USA) nanoliter dispenser for automated addition of reagents, to give a final enzyme concentration of 2 nM. Assay buffer was 50 mM HEPES, pH7.4, containing 1M sodium citrate, 100 mM NaCl, 0.1 mM EDTA, 10 mM DTT, 0.01% CHAPS, 1% DMSO, and 0.1 mg/mL bovine serum albumin (BSA). Aliquots of test compound (23 nL) from a DMSO stock solution were transferred to the enzyme-containing wells using a pintool transfer station (Kalypsys Inc., San Diego, USA), and the plates were incubated for 15 min at room temperature. Each compound was added as a 12-point titration in duplicate. Substrate was dispensed ([…]) to give a final caged fluorescent peptide substrate (Ac-LEHD-AMC) concentration of […], and the initial reaction rate was monitored over 20 min at room temperature. Free AMC was measured by fluorescence detection (lex=340 nm, lem=450) with a ViewLux charge-coupled device-based imager (PerkinElmer, Waltham, USA). Percent inhibition was calculated from the median values of the uninhibited and the uncatalyzed controls, and IC50 values were determined by fitting the concentration-response data with a four-parameter Hill equation as previously described (http://www.ncgc.nih.gov/pub/openhts/curvefit/).

SMILES | outcome | Potency
CC(=O)N[C@H](C(=O)N[C@@H](C)C(=O)N[C@H](C#N)CC(=O)O)C(C)C | inactive | –
CCOC(=O)C[C@@H](C#N)NC(=O)[C@@H]1CCCN1C(=O)[C@@H](NC(=O)c1ccc(N)c(Cl)c1)C(C)(C)C | – | 145 nM (active)
Cc1ccccc1C(=O)N[C@H](C(=O)N1CCC[C@H]1C(=O)N[C@H](C#N)CC(=O)O)C(C)(C)C | – | 2.78 nM (active)
CC(C)(C)[C@H](NC(=O)c1ccc(N)c(Cl)c1)C(=O)N1CCC[C@H]1C(=O)N[C@H](C#N)CC(=O)O | – | 0.316 nM (active)
CC(C)(C)[C@H](NC(=O)c1cc(Cl)cc(Cl)c1)C(=O)N1CCC[C@H]1C(=O)N[C@H](C#N)CC(=O)O | – | 0.436 nM (active)
CC(=O)N[C@@H](Cc1ccc(O)cc1)C(=O)N[C@H](C(=O)N[C@@H](C)C(=O)N[C@H](C#N)CC(=O)O)C(C)C | – | 2.51 nM (active)
CONC(=O)C[C@@H](C#N)NC(=O)[C@@H]1CCCN1C(=O)[C@@H](NC(=O)c1ccc(N)c(Cl)c1)C(C)(C)C | – | 145 nM (active)
CC(C)(C)[C@H](NC(=O)c1ccc(N)c(Cl)c1)C(=O)N1CCC[C@H]1C(=O)N[C@H](C#N)Cc1nn[nH]n1 | – | 20.4 nM (active)
CC(C)(C)[C@H](NC(=O)c1ccc(C(F)(F)F)cc1)C(=O)N1CCC[C@H]1C(=O)N[C@H](C#N)CC(=O)O | – | 8.33 nM (active)
COc1ccc(C(=O)N[C@H](C(=O)N2CCC[C@H]2C(=O)N[C@H](C#N)CC(=O)O)C(C)(C)C)cc1Cl | – | 0.439 nM (active)
